# Where “and” joins values, the source holds several entries; their conditions need not be identical. Equal entries are not always repeated. Results filed as inconclusive are left out. Entries that show only a call come without a potency. Unmarked numbers belong to inactive results. Calls of active or inactive are those of the source. Calls follow the shape of the dose curve; as a rule, active = well fitted curve in the direction sought with a large enough effect; inconclusive = small, poorly fitted or top-dose-only effect, or another doubt; inactive = no such curve, though single readings can be large; an effect the other way counts as inactive or inconclusive.
# How the values were obtained:
# MCC-13 = test: qHTS assay to identify novel small-molecules to repurpose for Merkel cell carcinoma treatment (AID 1296009); details: MCC and control cell lines, CellTiter-Glo viability, 72 h; series mostly up to 46 µM; also: nearly all actives have a fitted effect of over 60% in size
# Outline: (§1)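 Dose-response viability screen; 72 hr exposure at 37 degree celsius; CellTiter-Glo added, 10 min room temperature, luminescence read; RLUs scaled between no-cell and DMSO wells.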
# MCC-26 = test: as above; details: MCC and control cell lines, CellTiter-Glo viability, 72 h; series mostly up to 46 µM
# Outline: as §1
# MKL-1 = test: as above; details: MCC and control cell lines, CellTiter-Glo viability, 72 h; series mostly up to 46 µM
# Outline: as §1
# MKL-2 = test: as above; details: MCC and control cell lines, CellTiter-Glo viability, 72 h; series mostly up to 46 µM
# Outline: as §1
# UISO = test: as above; details: MCC and control cell lines, CellTiter-Glo viability, 72 h; series mostly up to 46 µM
# Outline: as §1
# WaGa = test: as above; details: MCC and control cell lines, CellTiter-Glo viability, 72 h; series mostly up to 46 µM
# Outline: as §1
# C33A = test: Primary qHTS to identify gynecologic anti-cancer compounds using libraries of approved drugs and bioactive compounds (AID 1345084); details: Gynecologic cancer cell panel viability, ATPlite luminescence, 48 h; series mostly up to 57.5 µM; also: nearly all actives have a fitted effect of over 55% in size
# Outline: (§2)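 ATP-based viability (ATPlite), 1,000 cells/well, 16 h pre-incubation, 48 h compound at 37 C, 5% CO2, 15 min RT before read.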
# CAOV3 = test: as above; details: Gynecologic cancer cell panel viability, ATPlite luminescence, 48 h; series mostly up to 57.5 µM
# Outline: as §2
# CASKI = test: as above; details: Gynecologic cancer cell panel viability, ATPlite luminescence, 48 h; series mostly up to 57.5 µM
# Outline: as §2
# Es-2 = test: as above; details: Gynecologic cancer cell panel viability, ATPlite luminescence, 48 h; series mostly up to 57.5 µM
# Outline: as §2
# HeLa = test: as above; details: Gynecologic cancer cell panel viability, ATPlite luminescence, 48 h; series mostly up to 57.5 µM
# Outline: as §2
# W2 = test: qHTS profiling for inhibitors of Plasmodium falciparum proliferation (AID 504749); also: nearly all actives have a fitted effect of over 60% in size; details: P. falciparum in erythrocytes, SYBR Green DNA, 72 h; series mostly up to 28.7 µM
# Outline: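 Each compound contacts P. falciparum-infected red blood cells for 72 h at 37 C; lysis buffer (Tris, EDTA, saponin, Triton X, SYBR Green I) is added and fluorescence measured next morning; values normalized to controls.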
# HaCat [1] = test: Cytotoxic Profiling of Annotated Libraries Using Quantitative High-Throughput Screening (AID 1296008); details: Five cell lines viability, CellTiter-Glo ATP luminescence, 48-72 h; max response: hits give low values; also: nearly all actives have a fitted effect of over 60% in size
# Outline: (§3)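 Cells exposed to compounds for 48 or 72 hr at 37 degrees Celsius. Viability read as ATP-coupled luminescence with CellTiter-Glo after 10 min at room temperature.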
# KB-3-1 = test: as above; details: Five cell lines viability, CellTiter-Glo ATP luminescence, 48-72 h; max response: hits give low values
# Outline: as §3
# HEK293 = test: as above; details: Five cell lines viability, CellTiter-Glo ATP luminescence, 48-72 h; max response: hits give low values
# Outline: as §3
# NIH3T3 = test: as above; details: Five cell lines viability, CellTiter-Glo ATP luminescence, 48-72 h; max response: hits give low values
# Outline: as §3
# CRL-7250 = normal cell line; test: as above; details: Five cell lines viability, CellTiter-Glo ATP luminescence, 48-72 h; max response: hits give low values
# Outline: as §3
# HACAT [2] = test: qHTS assay to identify novel small-molecules to repurpose for Merkel cell carcinoma treatment (AID 1296009); details: MCC and control cell lines, CellTiter-Glo viability, 72 h; at 44.8 µM (top of the series) unless noted; also: nearly all actives have a fitted effect of over 60% in size
# Outline: as §1
# HEK293T = test: as above; details: MCC and control cell lines, CellTiter-Glo viability, 72 h; at 44.8 µM (top of the series) unless noted
# Outline: as §1
# Potency is read from the fitted curve at half-maximal effect.
smiles,measurement,setting,value
CN(C)CCOC(C)(c1ccccc1)c1ccccn1 (centres undefined),Potency,MCC-13,inactive
same,Potency,MCC-26,inactive
same,Potency,MKL-1,inactive
same,Potency,MKL-2,inactive
same,Potency,UISO,inactive
same,Potency,WaGa,inactive
same,Potency,C33A,inactive
same,Potency,CAOV3,inactive
same,Potency,CASKI,inactive
same,Potency,Es-2,inactive
same,Potency,HeLa,inactive
CNCCCC1c2ccccc2C=Cc2ccccc21,Potency,W2,0.51 µM (active)
same,max response,HaCat [1],-1.18%
same,max response,KB-3-1,6.95%
same,Potency,MCC-13,inactive
same,Potency,MCC-26,inactive
same,Potency,MKL-2,21.1 µM (active)
same,Potency,UISO,inactive
same,Potency,C33A,inactive
same,Potency,HeLa,inactive
CC(CN1c2ccccc2Sc2ccccc21)N(C)C (centres undefined),Potency,HEK293,11.9 µM (active)
same,max response,HaCat [1],3.18%
same,max response,KB-3-1,7.29%
same,Potency,MCC-13,inactive
same,Potency,MCC-26,inactive
same,Potency,MKL-1,inactive
same,Potency,MKL-2,inactive
same,Potency,C33A,inactive
same,Potency,CASKI,inactive
same,Potency,Es-2,inactive
same,Potency,HeLa,inactive
CC1=C(/C=C/C(C)=C/C=C/C(C)=C/C(=O)O)C(C)(C)CCC1,Potency,W2,inactive
same,max response,HaCat [1],-3.44%
same,max response,KB-3-1,-14.5%
same,max response,NIH3T3,-0.598%
same,Potency,MCC-13,inactive
same,Potency,MCC-26,inactive
same,Potency,UISO,inactive
same,Potency,C33A,inactive
same,Potency,CAOV3,inactive
same,Potency,CASKI,inactive
same,Potency,Es-2,inactive
same,Potency,HeLa,inactive
CCN(CC)CCNC(=O)c1c(C)[nH]c(/C=C2\C(=O)Nc3ccc(F)cc32)c1C,Potency,W2,4.26 µM (active)
same,Potency,HEK293,8.41 µM (active)
same,max response,KB-3-1,-5.42%
same,max response,NIH3T3,-10.6%
same,Potency,MCC-13,23.7 µM (active)
same,Potency,MKL-1,2.99 µM (active)
same,Potency,MKL-2,2.99 µM (active)
same,Potency,UISO,11.9 µM (active)
same,Potency,WaGa,11.9 µM (active)
same,Potency,C33A,inactive
same,Potency,CAOV3,25.1 µM (active)
CN(C)CCCN1c2ccccc2Sc2ccc(Cl)cc21,Potency,W2,1.07 µM (active)
same,max response,KB-3-1,-6.48%
same,Potency,MKL-1,23.7 µM (active)
same,Potency,WaGa,26.6 µM (active)
[Cl][In]([Cl])[Cl],Potency,W2,7.57 µM (active)
same,max response,HEK293,1.84%
same,max response,KB-3-1,0.288% and -3.71%
same,max response,NIH3T3,-11.3%
same,Potency,MCC-26,inactive
same,Potency,MKL-1,inactive
same,Potency,MKL-2,inactive
same,Potency,WaGa,inactive
same,Potency,C33A,inactive
same,Potency,CASKI,inactive
same,Potency,Es-2,inactive
same,Potency,HeLa,inactive
Cc1c(O)cccc1C(=O)N[C@@H](CSc1ccccc1)[C@H](O)CN1C[C@H]2CCCC[C@H]2C[C@H]1C(=O)NC(C)(C)C,Potency,W2,8.49 µM (active)
same,Potency,CASKI,inactive
same,Potency,Es-2,inactive
same,Potency,HeLa,inactive
CC(=O)O[C@@]12CO[C@@H]1C[C@H](O)[C@@]1(C)C(=O)[C@H](O)C3=C(C)[C@@H](OC(=O)[C@H](O)[C@@H](NC(=O)OC(C)(C)C)c4ccccc4)C[C@@](O)([C@@H](OC(=O)c4ccccc4)[C@H]21)C3(C)C,Potency,HEK293,0.0021 µM (active)
same,Potency,KB-3-1,0.0073 µM (active)
same,Potency,NIH3T3,0.0084 µM (active)
same,Potency,MKL-2,inactive
same,Potency,C33A,inactive
same,Potency,CAOV3,inactive
same,Potency,CASKI,inactive
O=C1Nc2ccc(Cl)cc2[C@@](C#CC2CC2)(C(F)(F)F)O1,max response,CRL-7250,-9.32% and 4.5%
same,outcome,HaCat [1],inactive
same,max response,KB-3-1,17.8% and -24.9%
same,max response,NIH3T3,3.57%
same,outcome,HACAT [2],inactive
same,Potency,MCC-26,inactive
same,Potency,C33A,inactive
same,Potency,CAOV3,inactive
same,Potency,CASKI,inactive
same,Potency,Es-2,inactive
same,Potency,HeLa,inactive
CN1[C@@H]2CC(OC(=O)[C@H](CO)c3ccccc3)C[C@H]1[C@@H]1O[C@@H]12 (some centres undefined),outcome,HEK293T,inactive
same,Potency,MCC-13,inactive
same,Potency,MCC-26,inactive
same,Potency,MKL-1,inactive
same,Potency,C33A,inactive
same,Potency,CASKI,inactive
same,Potency,Es-2,inactive
same,Potency,HeLa,inactive
COCCOC(=O)C1=C(C)NC(C)=C(C(=O)OC/C=C/c2ccccc2)C1c1cccc([N+](=O)[O-])c1 (centres undefined),Potency,W2,9.53 µM (active)
same,max response,KB-3-1,22.9%
same,Potency,MCC-26,inactive
same,Potency,MKL-1,21.1 µM (active)
same,Potency,Es-2,inactive
same,Potency,HeLa,inactive
O=C1NC(=O)[C@@]2(CCOc3ccc(F)cc32)N1,Potency,W2,inactive
same,outcome,HEK293T,inactive
same,Potency,MCC-13,inactive
same,Potency,MCC-26,inactive
same,Potency,MKL-1,inactive
same,Potency,MKL-2,inactive
same,Potency,UISO,inactive
same,Potency,WaGa,inactive
same,Potency,C33A,inactive
same,Potency,CASKI,inactive
same,Potency,Es-2,inactive
same,Potency,HeLa,inactive
CNCCC(Oc1ccc(C(F)(F)F)cc1)c1ccccc1 (centres undefined),Potency,W2,3.79 µM (active)
same,max response,KB-3-1,2.04%
same,Potency,MKL-1,26.6 µM (active)
same,Potency,WaGa,21.1 µM (active)
CSc1ccc2c(c1)C(N1CCN(C)CC1)Cc1ccccc1S2 (centres undefined),Potency,W2,5.36 µM (active)
same,Potency,HEK293,16.8 µM (active)
same,outcome,HaCat [1],inactive
same,max response,KB-3-1,0.66%
same,outcome,HACAT [2],inactive
same,Potency,MCC-13,inactive
same,Potency,C33A,inactive
same,Potency,CASKI,inactive
same,Potency,Es-2,inactive
same,Potency,HeLa,inactive
CC1=C(CC(=O)O)c2cc(F)ccc2/C1=C\c1ccc(S(C)=O)cc1 (centres undefined),outcome,HaCat [1],inactive
same,Potency,C33A,inactive
same,Potency,CASKI,inactive
same,Potency,Es-2,inactive
same,Potency,HeLa,inactive
C=Cc1c(C)c2cc3[nH]c(cc4nc(cc5nc(cc1[nH]2)C(C)=C5CCC(=O)O)C(CCC(=O)O)=C4C)c(C)c3C=C,Potency,W2,inactive
same,max response,HEK293,-10.7%
same,outcome,HaCat [1],inactive
same,max response,KB-3-1,-3.43%
same,max response,NIH3T3,-14.7%
same,outcome,HACAT [2],inactive
same,Potency,MCC-13,inactive
same,Potency,MCC-26,inactive
same,Potency,MKL-1,inactive
same,Potency,MKL-2,inactive
same,Potency,UISO,inactive
same,Potency,WaGa,inactive
same,Potency,C33A,inactive
same,Potency,CAOV3,inactive
same,Potency,CASKI,inactive
same,Potency,Es-2,inactive
same,Potency,HeLa,inactive

# Source: PubChem BioAssay (NCATS)
